The record followed here is PubChem BioAssay (NCATS).

The structures appear in SMILES notation. Records with an inconclusive call do not appear. Calls of active or inactive are those of the source. The call rests on the fitted dose curve; in most records, active means well fitted inhibition curve with a large enough effect; inconclusive means small, poorly fitted or top-dose-only effect; inactive means flat fitted curve, though single readings scatter.

What all share (assay): qHTS profiling for inhibitors of Plasmodium falciparum proliferation (AID 504749); further: nearly all actives have a fitted effect of over 60% in size
Common to all, as to conditions: P. falciparum in erythrocytes, SYBR Green DNA, 72 h; series mostly up to 28.7 µM
(Quantitative high-throughput screening tests each substance at several concentrations.)

The test system of one experiment is CP335. The method, boiled down: (§1)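 Infected RBCs, 0.3% parasitemia/2.5% Hct final; cpd 72 h, 37 C, 5% CO2; lysis buffer with saponin/triton/SYBR Green I, o/n RT dark; FI 485/535; norm. to artemisinin (0.29 uM) and DMSO.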
Another experiment has as its system DFO2036. The method, boiled down: as §1
Another experiment concerns DIV14. Summed up: as §1
The subject of a further experiment is DIV17. The method, boiled down:
as §1

A further experiment deals with DIV30. Summed up:
as §1

In another experiment the test system is Dd2. The method, boiled down:
as §1

The subject of a further experiment is ECU. Summed up:
as §1

The next experiment concerns FAB9. The method, boiled down:
as §1

In another experiment the test system is GB4. Summed up:
as §1

For the next experiment, the system named is HB3. Summed up: as §1
Potency means the concentration at half of the fitted maximal effect.

As for `Nc1ccc(S(=O)(=O)Nc2cnc3ccccc3n2)cc1`, the Potency result in the experiment with CP335, with DFO2036, in the experiment on DIV14, in the experiment on DIV17, with DIV30 and with Dd2 was “inactive” throughout. In addition, the Potency result in the experiment on ECU, with FAB9, in the experiment on GB4 and in the experiment with HB3 was “inactive” throughout.
Turning to `CCN(CC)CCNC(=O)c1cc(Br)c(N)cc1OC`, the Potency entry with CP335, in the experiment on DFO2036, with DIV14, with DIV17, in the experiment on DIV30 and with Dd2 was “inactive” each time. The Potency entry in the experiment with ECU, with FAB9, in the experiment with GB4 and with HB3 was “inactive” each time.
Turning to `Cl/C(=C\n1cncn1)c1ccc(Cl)cc1Cl`, the Potency entry in the experiment on CP335, in the experiment with DFO2036, in the experiment with DIV14, with DIV17, in the experiment with DIV30 and in the experiment on Dd2 was “inactive” throughout. Besides, the Potency entry with ECU, in the experiment on FAB9, with GB4 and in the experiment with HB3 was “inactive” each time.
On to `NS(=O)(=O)c1ccc(Cl)c(S(N)(=O)=O)c1`, for which the Potency result in the experiment on CP335, in the experiment on DFO2036, in the experiment with DIV14, with DIV17, with DIV30 and in the experiment with Dd2 was “inactive” each time. Further, the Potency result in the experiment with ECU, in the experiment on FAB9, in the experiment on GB4 and in the experiment on HB3 was “inactive” each time.
`O=C(O)CCNC(=O)c1ccccc1`: the Potency result in the experiment with CP335, with DFO2036, in the experiment on DIV14, in the experiment with DIV17, in the experiment on DIV30 and with Dd2 was “inactive” in each case. Besides, the Potency entry with ECU, with FAB9, with GB4 and in the experiment with HB3 was “inactive” in each case.
As for `N#CCC(=O)NN`, the Potency result in the experiment with CP335, in the experiment with DFO2036, in the experiment with DIV14, with DIV17, with DIV30 and with Dd2 was “inactive” in each case. The Potency entry in the experiment on ECU, with FAB9, in the experiment on GB4 and in the experiment on HB3 was “inactive” each time.
For `O[C@@H](c1cc(C(F)(F)F)nc2c(C(F)(F)F)cccc12)[C@H]1CCCCN1`, the Potency in the experiment on CP335 is 107 nM (active); with DFO2036 it was 35.5 nM (active); in the experiment with DIV14, 33.8 nM (active); in the experiment with DIV17, 33.8 nM (active); in the experiment with DIV30 it was 33.8 nM (active); in the experiment with Dd2 it was 28.2 nM (active). Moreover, the Potency is 12.6 nM (active) in the experiment with ECU, 70.8 nM (active) with FAB9, 26.9 nM (active) in the experiment on GB4 and 56.2 nM (active) in the experiment on HB3.
As for `NCCNC(=O)c1ccc(Cl)cn1`, the Potency result in the experiment with CP335, with DFO2036, in the experiment with DIV14, in the experiment on DIV17, in the experiment with DIV30 and in the experiment on Dd2 was “inactive” each time. For the same compound, the Potency entry in the experiment on ECU, in the experiment with FAB9, in the experiment with GB4 and with HB3 was “inactive” throughout.
Take `CC(=O)OC[C@H]1O[C@@H](n2ncc(=O)[nH]c2=O)[C@H](OC(C)=O)[C@@H]1OC(C)=O`: the Potency entry in the experiment with CP335, in the experiment with DFO2036, in the experiment on DIV14, in the experiment on DIV17, in the experiment on DIV30 and in the experiment with Dd2 was “inactive” each time. Further, the Potency entry with ECU, in the experiment on FAB9, with GB4 and in the experiment with HB3 was “inactive” throughout.
`CC(=O)NC(=O)c1ccccc1O`: the Potency result in the experiment on CP335, in the experiment on DFO2036, in the experiment on DIV14, with DIV17, in the experiment on DIV30 and with Dd2 was “inactive” each time. In addition, the Potency result with ECU, in the experiment on FAB9, in the experiment on GB4 and in the experiment with HB3 was “inactive” throughout.
Consider `C=C[C@@]1(C)CC(=O)[C@]2(O)[C@@]3(C)[C@@H](O)CCC(C)(C)[C@@H]3[C@H](O)[C@H](OC(C)=O)[C@@]2(C)O1`, for which the Potency entry in the experiment on CP335, with DFO2036, in the experiment with DIV14, in the experiment with DIV17, in the experiment on DIV30 and with Dd2 was “inactive” in each case. In addition, the Potency entry in the experiment on ECU, in the experiment on FAB9, with GB4 and with HB3 was “inactive” in each case.
Regarding `C#C[C@]1(O)CC[C@H]2[C@@H]3CCC4=CC(=O)CC[C@@H]4[C@H]3CC[C@@]21CC`, the Potency entry in the experiment with CP335, in the experiment with DFO2036, in the experiment on DIV14, in the experiment on DIV17, with DIV30 and in the experiment with Dd2 was “inactive” throughout. The Potency entry in the experiment on ECU, in the experiment on FAB9 and with GB4 was “inactive” in each case.
Take `C#C[C@]1(O)CC[C@H]2[C@@H]3CCc4cc(OC)ccc4[C@H]3CC[C@@]21C`: the Potency entry in the experiment with CP335, in the experiment with DFO2036, with DIV14, in the experiment with DIV17, in the experiment on DIV30 and in the experiment on Dd2 was “inactive” throughout. Further, the Potency entry with ECU, with FAB9, in the experiment with GB4 and in the experiment with HB3 was “inactive” throughout.
For `Cc1c[nH]c2ccccc12`, the Potency entry in the experiment with CP335, with DFO2036, with DIV14, in the experiment on DIV17, with DIV30 and in the experiment with Dd2 was “inactive” throughout. In addition, the Potency result in the experiment with ECU, with FAB9, with GB4 and in the experiment with HB3 was “inactive” each time.
On to `CC(C)Cn1cnc2c1c(=O)n(C)c(=O)n2C`, for which the Potency entry in the experiment with CP335, in the experiment on DFO2036, in the experiment on DIV14, with DIV17, in the experiment on DIV30 and in the experiment on Dd2 was “inactive” in each case. The Potency entry with ECU, with FAB9, in the experiment with GB4 and in the experiment on HB3 was “inactive” each time.
As for `c1ccc(-c2nc[nH]c2-c2ccccc2)cc1`, the Potency entry in the experiment with CP335, with DFO2036, in the experiment on DIV14, in the experiment with DIV17, with DIV30 and with Dd2 was “inactive” in each case. For the same compound, the Potency result with ECU, in the experiment on FAB9, with GB4 and in the experiment on HB3 was “inactive” each time.
Turning to `CC(C)CCCC(C)N` (centres undefined), the Potency result with CP335, with DFO2036, in the experiment on DIV14, in the experiment with DIV17, with DIV30 and in the experiment with Dd2 was “inactive” in each case. Besides, the Potency entry with ECU, in the experiment with FAB9, in the experiment with GB4 and in the experiment with HB3 was “inactive” throughout.
Turning to `CC(C)Cc1ccc(CC(=O)O)cc1`, the Potency entry with CP335, in the experiment with DFO2036, with DIV14, in the experiment on DIV17, in the experiment on DIV30 and in the experiment with Dd2 was “inactive” in each case. The Potency result in the experiment on ECU, in the experiment with FAB9, in the experiment on GB4 and with HB3 was “inactive” each time.
For `CCOC(=O)c1c(N)sc2c1CCN(Cc1ccccc1)C2`, the Potency is 4260 nM (active) with CP335; 7080 nM (active) in the experiment on DFO2036; 2690 nM (active) in the experiment on DIV14; 7570 nM (active) with DIV17; 13500 nM (active) in the experiment on DIV30; 7940 nM (active) with Dd2. Moreover, the Potency was 7080 nM (active) in the experiment on ECU, 4470 nM (active) with FAB9, 4260 nM (active) in the experiment with GB4 and 3550 nM (active) in the experiment with HB3.
Turning to `CCOC(=O)[C@H](CCc1ccccc1)N[C@@H](C)C(=O)N1[C@H](C(=O)O)C[C@H]2CCCC[C@@H]21`, the Potency result in the experiment on CP335, with DFO2036, in the experiment with DIV14, in the experiment on DIV17, with DIV30 and in the experiment on Dd2 was “inactive” throughout. The Potency entry in the experiment with ECU, in the experiment on FAB9, in the experiment on GB4 and in the experiment with HB3 was “inactive” each time.
For `COc1ccc(-c2cc(C(F)F)nn2-c2ccc(S(N)(=O)=O)cc2)cc1F`, the Potency result with CP335, with DFO2036, in the experiment on DIV14, in the experiment on DIV17, in the experiment with DIV30 and with Dd2 was “inactive” each time. For the same compound, the Potency entry in the experiment on ECU, with FAB9, in the experiment with GB4 and in the experiment with HB3 was “inactive” throughout.
As to `Cc1cccc(C)c1NC(=O)CN1CCCC1`, the Potency result in the experiment with CP335, with DFO2036, with DIV14, in the experiment on DIV17, in the experiment on DIV30 and in the experiment on Dd2 was “inactive” throughout. Further, the Potency result in the experiment with ECU, in the experiment with FAB9, in the experiment with GB4 and in the experiment with HB3 was “inactive” each time.
For `Nc1nc(-c2ccccc2)c(Br)c(=O)[nH]1`, the Potency entry in the experiment on CP335, with DFO2036, with DIV14, with DIV17, in the experiment on DIV30 and in the experiment with Dd2 was “inactive” throughout. Further, the Potency result in the experiment with ECU, in the experiment on FAB9, with GB4 and in the experiment on HB3 was “inactive” in each case.
